Most compounds without a hit are left out; they make up all but 14% or so of the library.
LASV entry inh = blocks Lassa virus binding to or entry into cells. Lassa virus pseudotype entry inhibition, cell reporter. 300,000 compounds, 1.2% hits. Potency, µM (titrated, usually from 37.9 µM), for the others: at the top dose activity change, negative = inhibition, most hits filed as inhibitors; calls by dose curve; tested in HEK293 cells; further: potency means the concentration at half of the fitted maximal effect; nearly all actives have a fitted effect of over 50% in size
HCMV antiviral = human cytomegalovirus inhibition. HFF cells, HCMV-luciferase reporter, 72 h; active compounds read low. 410,000 compounds, 4.5% hits. activity change, negative = inhibition, % at 57.5 µM; in the data active means activity change below about -60%; inconclusive means no clear call, values can overlap the other calls; inactive means above about -39%
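Screen run at 2 compound doses on HFFs infected with reporter HCMV, MOI 1 PFU/cell. Luciferase activity from cell lysates at 72 h post infection gave inhibition relative to buffer-only and Salinomycin wells.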
Marburg entry inh = Marburg virus entry inhibition | 300,000 compounds, 1.8% hits | Potency, µM (series often up to 37.8 µM), for the others: at the highest dose activity change, negative = inhibition, hits mostly inhibitors | Marburg virus pseudotyped entry inhibition, cell reporter; calls by dose curve; tested in HEK293 cells; further: potency means the concentration at half of the fitted maximal effect
Pf growth 48h = P. falciparum growth inhibition at 48 hours (one generation); Potency, µM (doses to about 28.7 µM), without a hit: at the highest dose activity change, negative = inhibition, hits mostly inhibitors; P. falciparum luciferase growth in erythrocytes, 48 h; 310,000 compounds, 5.9% hits; further: potency means the concentration at half of the fitted maximal effect
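First compound was added to culture medium, then infected red cells at 0.1% parasitemia and 2% hematocrit (final). After incubation at 37 C under 5% CO2, luciferase detection reagent was dispensed and light output recorded.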
HCV inh = inhibitors of hepatitis C virus infection. 340,000 compounds, 3.4% hits. Huh7.5.1 HCVcc-Cre infection, luciferase reporter, 44 h. Potency, µM (doses to about 41.8 µM), for the others: at the highest dose activity change, negative = inhibition, actives largely listed as inhibitors; further: potency means the concentration at half of the fitted maximal effect
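Infectious HCV cell culture screen: compound-treated cells (1,000/well, pre-plated 4 h) are infected with HCVcc-Cre at roughly 0.5 moi and grown 44 h. Infection is quantified by luciferase signal after 15 min substrate incubation at room temperature.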
Pf growth 96h = inhibits malaria parasite growth, 96 h. P. falciparum luciferase reporter growth, 96 h. Potency, µM (series often up to 28.7 µM), for inactives: at the top dose activity change, negative = inhibition, usual class: inhibitors. 320,000 compounds, 6.9% hits. AID 504834; further: potency means the concentration at half of the fitted maximal effect
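Two parasite generations (96 h, 37 C, 5% CO2) of compound exposure in infected erythrocytes (0.05% parasitemia, 2% hematocrit). Luciferase-reporter P. falciparum; decreased luminescence indicates inhibited growth, aimed at apicoplast-acting delayed death.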
* hit, by the source's call; ? = inconclusive; · = no result given; ! = not confirmed by another sample; [ ] = dose if it differs, or a comment. Unless noted, the call rests on the fitted dose curve; in most records, active means well fitted inhibition curve with a large enough effect; inconclusive means small, poorly fitted or top-dose-only effect, or another doubt; inactive means no such curve, though single readings can be large or run the other way. On the % scale 0 is the no-effect control and ±100 the full control effect.

SMILES	LASV entry inh	HCMV antiviral	Marburg entry inh	Pf growth 48h	HCV inh	Pf growth 96h
Cn1ccn(CCCCCCn2ccn(C)c2=S)c1=S	·	-18.2	·	·	·	·
O=C(NC12CC3CC(CC(C3)C1)C2)N1CCN(c2ccccn2)CC1	-27.8%	-27.8	2.4%	11.7µM*	18.5%	2.2%
COc1ccc(-c2nnc(SCC(=O)NCCc3ccc(OC)c(OC)c3)nc2-c2ccc(OC)cc2)cc1	-25.7%[46.1 µM]	13.4	9.3%[46.1 µM]	·	·	·
CC(C)OC(=O)CC(=O)CSc1nc2c(c(-c3cccs3)c1C#N)CCC2	·	-18.8	·	9.7%	10µM*	-3.3%
N/C(=N\OC(=O)c1ccccc1Cl)c1ccncc1	-24.2%	-99.5*	?	-22.4%	?	93.8%
O=[N+]([O-])c1cccc(/C=N\N2CCN(c3ccc(Cl)cc3)CC2)c1	-8.1%	-8.4	-17.7%[46.1 µM]	-6.2%	-12.1%	8.28µM*
COc1ccc(CC(=O)Nc2nc3c(s2)CCCC3)cc1	3.98µM*	-37.0	2.51µM*	·	·	·
CCOC(=O)[C@]12Cc3cc(OC)c(OC)cc3[C@H]1N(Cc1ccccc1)C(=O)c1ccccc12	·	62.6	·	·	?	·
NC(=O)c1sc2nc(-c3ccccc3)c3c(c2c1N)CCCC3	·	-60.6*	·	32.9%	-21.6%	2.4%
CCOc1ccccc1N(CC(=O)Nc1ccccc1F)S(=O)(=O)c1ccccc1	·	-104.4*	·	10.4µM*	?	?
COC(=O)C[C@H]1C[C@H]2c3cc(NC(=O)C4CCOCC4)ccc3O[C@H]2[C@H](CO)O1	·	-21.7	·	·	·	·
CS(=O)(=O)N(CC(=O)NCc1ccccn1)c1ccc2c(c1)OCCO2	10.0%	-16.4	11.8%	14.6%	16.8%	4.15µM*
Cc1ccc(NC(=O)CSCc2cnn(-c3ccccc3)c2-n2cccc2)c(Cl)c1	10.2%[46.1 µM]	-15.6	-0.5%[46.1 µM]	·	·	·
CCCOc1ccc(N2C(=O)CC(SCc3nc4ccccc4[nH]3)C2=O)cc1 (stereo not drawn)	-2.2%	-1.8	5.9%	20.3%	-5.2%	22.8%
Cc1cccc(NC(=O)c2cn(-c3ccccc3)nc2-c2ccccc2)c1	-2.3%	-3.5	?	-8.4%	?	13.1µM*
Cn1nc(C(F)(F)F)c(C(=O)Nc2ccc(F)cc2F)c1Sc1cccc(Cl)c1	2.6%	-12.8	?	?	-10.0%	?
COc1cccc(Nc2nccc3[nH]c(-c4cccc(C(F)(F)F)c4)nc23)c1	·	-18.0	·	·	·	·
C#CC[N+](C)(C)CCCCCCCC	2.8%	-76.9*	-9.4%	3.7µM*	-17.0%	?
CC(=O)N(C1=C(N)C(=O)c2ccccc2C1=O)c1ccccc1	·	-25.5	·	?	-23.5%	9.28µM*
O=C(O)CC1CCC(=C(Cl)Cl)C1 (stereo not drawn)	6.4%	-5.9	12.4%	-1.1%	-0.5%	11.7µM*
COc1ccc(-c2cc(C(F)(F)F)nc(S(=O)(=O)CCCC(=O)Nc3cccc(O)c3)n2)cc1OC	?	-98.8*	?	?	11.2µM*	-3.7%
CCOc1cc(-c2cc(N)n[nH]2)cc(OCC)c1OCC	·	5.0	·	13.1µM*	?	104.7%
O=C(CNC(=O)c1ccccc1)OCc1cc(=O)n2nc(C3CC3)sc2n1	5.9%[46.1 µM]	0.1	·	·	·	·
COC(=O)C1=C(c2ccc(OCc3ccccc3)cc2)C[C@@H]2CC[C@H]1N2C(=O)NCCCc1ccccc1	·	?	·	?	6.31µM*	?
CCN(CC)C(=O)Cn1c(=O)cc(C)c2c(C)nn(-c3cccc(Cl)c3C)c21	-24.7%[46.1 µM]	-20.7	·	·	·	·
SMILES	LASV entry inh	HCMV antiviral	Marburg entry inh	Pf growth 48h	HCV inh	Pf growth 96h
N/C(=N\OC(=O)C12CC3CC(CC(C3)C1)C2)c1ccncc1	14.0%	4.6	-27.1%	10.4µM*	29.5%	?
C/C(=N\Nc1nc(N2CCOCC2)nc(N2CCOCC2)n1)c1cccc([N+](=O)[O-])c1	0.6%	-16.1	-21.9%[46.1 µM]	10.4µM*	?	8.9%
O=C(Nc1c(C(=O)N2CCN(c3ccccc3)CC2)oc2ccccc12)c1ccco1	3.7%[46.1 µM]	-28.0	·	·	·	·
CCOC(=O)c1c(C)n(C)c2ccc(OCC(O)CN3CCN(C)CC3)cc12 (stereo not drawn)	·	42.5	-0.6%	·	-8.7%	-21.3%
CC(=O)n1cc(-c2ccncc2)c2ccccc21	·	-93.6*	·	?	10µM*	?
CC(=O)c1cccc(Nc2ncnc3c2cnn3-c2cccc(Cl)c2)c1	22.4%[46.1 µM]	17.7	·	·	·	·
CCC(CO)NCc1ccc(-c2ccccc2)cc1 (stereo not drawn)	-3.9%	-14.2	-25.9%	14.2%	?	3.7µM*
CCOC(=O)c1c(NC(=O)COC(=O)c2nccnc2N)sc2c1CCC2	·	33.6	·	-16.1%	?	?
Cc1ccc(-c2cc(C(=O)NC3CCCC3)no2)cc1	-12.1%[46.1 µM]	54.8	10µM*	108.5%	12.0%	33.6%
COc1ccc(NC(=O)c2c(-c3c(Cl)cccc3Cl)noc2C)c(OC)c1	·	-22.3	-15.5%[46.1 µM]	1.65µM*	?	29.0%
Cc1cc(C)c2c(c1)c(C)cc1nnc(SCc3ccccc3C#N)n12	-16.3%[46.1 µM]	-37.8	1.8%[46.1 µM]	·	·	·
C=CCNC(=O)N1CCc2nc(-c3ccccc3)c3c(c2C1)CO[C@@H](C)C3	?	·	-28.6%[14.2 µM]	·	·	·
CN(CCO)c1cc(Sc2nc3ccccc3s2)c2nonc2c1[N+](=O)[O-]	?	-104.1*	?	41.7%	11.2µM*	58.9%
O=C(Nc1ccccc1)c1cnc(N2CCN(Cc3cccc(C(F)(F)F)c3)C2=O)o1	·	58.9	·	·	·	·
O=C(NNC(=O)C1CCCCC1)c1cnccn1	-0.5%	-32.9	-9.9%	-3.7%	30.2%	25.8%
O=C(Nc1ccccc1C(=O)N1CCOCC1)c1noc2c1CCCC2	?	35.8	6.2%	13.5%	12.8%	·
O=C1NC(=S)N/C1=C/c1ccc(-c2c(Br)cc([N+](=O)[O-])cc2Br)o1	·	·	-6.5%	?	8.91µM*	?
C[C@H]1CN([C@@H](C)CO)C(=O)c2cc(Br)cnc2O[C@@H]1CN(C)S(=O)(=O)c1ccccc1	·	-4.6	·	·	·	·
Cc1ccc(-c2cc(C(=O)NCc3cnn(C)c3C)c3ccccc3n2)cc1C	-15.9%[46.1 µM]	45.5	?	·	·	·
CCOc1ccc(Br)cc1/C=N/O	4.2%	2.5	-12.3%	12.7%	8.91µM*	11.9%

From PubChem BioAssay
